Screens as filed in PubChem.
CYP2C19 activ: human CYP2C19 activators, primary screen, biochemical, luminescence | 96,000 tested, under 10 active | AID 1025, 2008 | Cytochrome P450 2C19 (Homo sapiens), P33261 | activation factor at 5 µM | recombinant CYP2C19, luciferin-H EGE luminescence; hits give high values; 0 = fully inhibited enzyme, 1 = untreated enzyme;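 active means activation factor of at least 2 at 5 µM in the primary screen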
CYP2C19 inhib: blockers of cytochrome P450 2C19 activity – biochemical, luminescence, ADME assay, primary screen; inhibition, % at 5 µM; CYP2C19 Supersomes, luciferin-H EGE luminescence, 30 min; AID 778, 2007; actives 21% (n = 96,000);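 active means CYP2C19 inhibition above a set limit at 5 µM in the primary screen, cut at about 50% in these data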
CYP2C9 inhib: blockers of cytochrome P450 2C9 activity – biochemical, luminescence, ADME assay, primary screen | AID 777, 2007 | inhibition, % at 5 µM | CYP2C9 Supersomes, luciferin-H conversion | actives 20% (n = 96,000);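 active means blocking of liver enzyme CYP2C9 beyond about 50% at 5 µM, limit read from the data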
CYP2C9 act: human CYP2C9 activators, primary screen, biochemical, luminescence | recombinant CYP2C9, luciferin-H conversion; hits give high values; factor 1 = untreated enzyme, 0 = blocked | activation factor at 5 µM | actives 1.4% (n = 96,000);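 active means activation factor of 2 or more for CYP2C9 at a 5 µM dose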
D1 allo mod: D1 CRE-luciferase signal change, two-sided – cell-based, HEK293 D1, dopamine EC30, D1 allosteric modulator project, primary screen; dopamine EC30 potentiation; actives deviate in either direction; B-score at 10 µM; actives 5.9% (n = 58,000);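 active means luminescence count or its row- and column-corrected plate score outside the 99.7% band of the plate's sample wells, on either side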
hDAT+cocaine: changed hDAT dopamine uptake under cocaine IC80, either direction, primary screen, cocaine antagonist project, cell-based, LLC-PK1 hDAT, [14C]-dopamine uptake, MLSMR. AID 449768, 2010. actives 1.3% (n = 110,000). LLC-PK1 hDAT cells, [14C]-dopamine uptake with cocaine IC80; actives deviate in either direction. B-score at 10 µM;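 active means Z score or B-score, a plate-position-corrected score, falls beyond the plate's 99.7% confidence bounds, in either direction; inactive means both scores lie inside the 99.7% bounds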
Target sequence (Q01959 whole entry, looked up): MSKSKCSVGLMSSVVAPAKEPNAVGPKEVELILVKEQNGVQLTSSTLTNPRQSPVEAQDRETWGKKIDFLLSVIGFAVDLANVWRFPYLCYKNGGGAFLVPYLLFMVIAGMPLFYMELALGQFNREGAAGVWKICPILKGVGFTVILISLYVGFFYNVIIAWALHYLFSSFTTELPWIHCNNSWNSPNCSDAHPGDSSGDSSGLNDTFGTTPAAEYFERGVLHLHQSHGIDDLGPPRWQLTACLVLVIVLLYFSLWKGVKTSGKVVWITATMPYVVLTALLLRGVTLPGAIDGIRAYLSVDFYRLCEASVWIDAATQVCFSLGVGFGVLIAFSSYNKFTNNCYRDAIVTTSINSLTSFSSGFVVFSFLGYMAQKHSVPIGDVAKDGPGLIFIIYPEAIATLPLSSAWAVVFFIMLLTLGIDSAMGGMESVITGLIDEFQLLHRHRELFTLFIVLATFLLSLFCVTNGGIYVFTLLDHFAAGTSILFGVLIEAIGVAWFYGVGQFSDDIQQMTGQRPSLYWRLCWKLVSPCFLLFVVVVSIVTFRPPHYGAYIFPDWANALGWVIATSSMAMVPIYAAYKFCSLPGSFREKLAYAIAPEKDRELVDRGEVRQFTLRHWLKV
Numbers stand for hits; - = inactive; . = not tested or not shown. The list is not random: actives were taken first. Their share in the collection is about 28%.

SMILES	CYP2C19 activ	CYP2C19 inhib	CYP2C9 inhib	CYP2C9 act	D1 allo mod	hDAT+cocaine
Cc1cccc2cc(C(c3nnnn3Cc3ccccc3)N3CCN(c4ccccc4)CC3)c(=O)[nH]c12 (stereo not drawn)	-	-	50.4	-	-	-
COc1ccc(OC)c(NC(=O)CSc2nnc(CNc3ccc(C)cc3C)o2)c1	-	81	-	-	-	-
O=C(c1cccnc1)N1C2CCC1CC(O)(c1ccc(F)cc1)C2 (stereo not drawn)	-	51.5	-	-	-	-
Cc1cc(NC(=O)CN2CCc3ccccc3C2)nc2c1c(=O)oc1ccccc12	.	.	.	.	-	.
O=C(NCc1ccccc1)NC1(C(=O)N2CCN3CCCC3C2)CCCCC1 (stereo not drawn)	.	.	.	.	.	-
COc1ccc(-c2nc(C#N)c(NCCCn3ccnc3)o2)cc1OC	-	81.2	86.1	-	.	-
Brc1ccc(CN2CCSCC2)cc1	-	58.9	-	-	.	-
CC(Sc1nnnn1-c1ccccc1)C(=O)Nc1ccc(Cl)cn1 (stereo not drawn)	-	87	80	-	-	-
COc1ccc(-c2nn(-c3ccccc3)cc2/C=N/NS(=O)(=O)c2ccccc2)cc1	-	-	63	-	.	.
Cc1onc(-c2c(F)cccc2Cl)c1C(=O)NCC1COc2ccccc2O1 (stereo not drawn)	-	70	59	-	-	-
Cc1cc(C=O)c(C)n1-c1ccc(N2CCCC2)c([N+](=O)[O-])c1	-	70	-	-	.	-
CCOC(=O)N1CCN(C(=O)CS(=O)(=O)c2cn(Cc3ccccc3Cl)c3ccccc23)CC1	-	-	-	-	.	-
O=C(O/N=C1\CCCc2ccccc21)c1ccc(F)cc1	-	-	-	-	.	-
Cc1nc2ccc(NC(=S)NC(C)C)cc2nc1C	-	-	-	-	.	-
O=C1CCC(=O)N1CCC(c1ccc(F)cc1)c1ccco1 (stereo not drawn)	-	-	-	-	-	-
CON(C)c1nc(NCC(C)C)nc(OCC#N)n1	-	-	-	-	.	-
COc1ccc2nc(NC(=O)C3CCN(S(=O)(=O)c4cnc[nH]4)CC3)sc2c1	-	-	-	-	-4.9	2
N#CCCNC(=O)CCN1CCCCC1	-	-	-	-	.	-
Cc1ccc(C(=O)NN(C)c2nc3ccccc3nc2C(F)(F)F)cc1	-	-	-	-	.	-
C=CCNc1sc(C(=O)c2ccccc2)c(N)c1-c1nc2ccccc2s1	-	-	-	-	.	-
CO/N=C/C(=N\Nc1ccc(OC)cc1)C(=O)c1ccc(OC)cc1	-	-	68.5	-	.	-
O=S(=O)(NCc1ccccc1)c1cnc[nH]1	-	62	95	-	-	-
O=C(NCc1ccco1)C1CC(c2ccc(C(F)(F)F)cc2)=NO1 (stereo not drawn)	.	.	.	.	.	-
O=C(COC(=O)Cc1ccc2c(c1)OCCO2)Nc1ccc(S(=O)(=O)N2CCCC2)cc1	-	-	-	-	.	-
C=CCc1ccccc1OCC(CN1CCCCC1)OC(C)=O (stereo not drawn)	-	53	-	-	-4.5	-
SMILES	CYP2C19 activ	CYP2C19 inhib	CYP2C9 inhib	CYP2C9 act	D1 allo mod	hDAT+cocaine
CC1(C)C(CO)=CC(=O)C2=C1SCC(=O)N2	.	.	.	.	.	-
Cc1noc(C)c1S(=O)(=O)N(C)CC(=O)Nc1ccc(F)cc1	-	-	-	-	.	-
OCCN(Cc1ccccc1)Cc1ccccc1F	-	76.9	-	-	-	-
O=C(Nc1ccc2nc(SCc3ccc(Cl)cc3)sc2c1)c1ccccc1C(=O)N1CCOCC1	-	-	-	-	.	-7.1
CC(=O)Nc1cccc(C(=O)OC(C(=O)c2ccc(C)c(C)c2)c2ccccc2)c1 (stereo not drawn)	-	-	-	-	.	-
Cc1cc(NC(=O)CS(=O)(=O)c2cn(Cc3ccccc3Cl)c3ccccc23)no1	-	-	68	-	-	-
O=C(COc1ccc(S(=O)(=O)N2CCc3ccccc32)cc1Cl)NCc1ccccn1	-	94	94	-	-	2.2
O=C(NCc1ccc2c(c1)OCO2)c1ccc(N2C(=O)C3CCCCC3C2=O)cc1 (stereo not drawn)	-	-	-	-	.	-
Cc1c(Cl)cccc1NC(=O)c1nc(C)n(-c2cc(OC(C)C)c(Cl)cc2Cl)n1	-	-	83.3	-	.	-
CC1Cc2ccccc2N1CC(=O)NC(=O)NCc1ccco1 (stereo not drawn)	-	83	55	-	.	-
CC(C)NC(=O)c1onc(CSc2ccc(Cl)cc2)c1C(=O)O	-	-	70.1	-	.	-
CC(C)CC(C(=O)NCc1ccccn1)N1C(=O)c2ccccc2C1=O (stereo not drawn)	-	70.8	-	-	-	-
Cc1ccc2nc3c(cc(C#N)c(=O)n3CC3CCCO3)c(=O)n2c1 (stereo not drawn)	-	-	-	-	-3.62	-
COc1ccc(Br)cc1/C=N/NC(=O)CNC(=O)/C=C/c1ccccc1	-	-	-	-	.	-
C=CCN1CCN(c2ccncc2S(=O)(=O)N2CCOCC2)CC1	-	-	-	-	.	-
O=C(CN(Cc1ccccc1Cl)C(=O)c1ccc(CN2CCOCC2)o1)NCC1CCCO1 (stereo not drawn)	-	-	-	-	.	-
O=C(CCn1nnc2ccccc2c1=O)N[C@H](C(=O)O)c1ccccc1	-	-	-	-	-	-
O=S1(=O)[C@H]2C[C@@H]3C=C[C@]2(CN1Cc1ccc(C(F)(F)F)cc1)O3	.	.	.	.	.	-
CCn1c(=O)n(CC)c2cc(S(=O)(=O)N3CCc4ccccc43)ccc21	-	96	95	-	-	-
O=C(COC(=O)c1cc(S(=O)(=O)N2CCCCC2)ccc1N1CCOCC1)NC1CCCCC1	-	-	-	-	-	-
Cc1cc2nc(SCC(=O)N(C)C)c3c(c2cc1C)CCCC3	-	-	-	-	.	-
C=CCn1c(COc2ccc(Cl)cc2)nnc1SCC(=O)N1CC(=O)Nc2ccccc21	-	-	-	2.6	-	-
CC1(C)Cc2c(C#N)c(N3CCN(C(=O)c4ccco4)CC3)nc(-c3ccco3)c2CS1	.	.	.	.	.	-
Cc1nc(N)nc(-c2ccccc2O)n1	-	-	-	-	.	-
COc1cccc(CNCCNC(=O)c2nonc2N)c1	-	-	-	-	.	-
SMILES	CYP2C19 activ	CYP2C19 inhib	CYP2C9 inhib	CYP2C9 act	D1 allo mod	hDAT+cocaine
Fc1ccc(C2=Nn3c(Cc4ccccc4)nnc3SC2)cc1	-	-	-	-	-	-
CCOC(=O)C1CCCN(C(=O)C(C)Oc2ccc(Cl)cc2Cl)C1 (stereo not drawn)	-	-	51.0	-	-	-
CCOc1ccc(OCC)c(NC(=O)C2CCN(S(=O)(=O)c3cccnc3)CC2)c1	-	54.6	-	-	.	-
CCCCOC(=O)c1ccc(NC(=O)CSc2nncn2C)cc1	-	-	-	-	-	-
CCc1ccc(CNCc2cccnc2)cc1	-	80	-	-	-	-
Cc1cc(C)cc(Oc2ccccc2/C=N\O)c1	-	-	-	2.6	.	-
